“And” between values parts separate entries of the source, which are not always exact repeats. Equal values may be shown once. Screen size: about 5,500 compounds; about 2,000 (36%) were called active. Inconclusive results (about 18%) are left out. No stated cut-off is given here; in the data, active means normalized growth mostly below about 0.91 (no sharp cut-off); inconclusive means no clear call, values can overlap the other calls; inactive means mostly above about 0.92. This is one part of the list.
Test: chemical genetic growth profiling, strain panel (AID 1159580);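 further: tested at 20 µM; growth read once vehicle control cultures reached saturation at 30 °C; 1 = growth at the plate median or of vehicle wells; lower values mean less growth of the strain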
Conditions: growth OD

Measured: normalized growth

CCC1(C)CC(=O)NC1=O (stereo unspecified)
inactive: S. cerevisiae deletion strains, locus YJR075W, strain HOC1, hits give low values 1.01 | S. cerevisiae deletion strains, locus YKL009W, strain mrt4, hits give low values 1.03 | S. cerevisiae deletion strains, locus YKL068W, hits give low values 1.01 | S. cerevisiae deletion strains, locus YKL085W, strain MDH1 (second series), hits give low values 1.01 | S. cerevisiae deletion strains, locus YKL085W, strain MDH1, hits give low values 1.01 | S. cerevisiae deletion strains, locus YKL160W, strain elf1, hits give low values 0.992 | S. cerevisiae deletion strains, locus YKL190W, strain CNB1, hits give low values 1.02 | S. cerevisiae deletion strains, locus YKR001C, strain vps1, hits give low values 1.01 | S. cerevisiae deletion strains, locus YKR026C, strain gcn3, hits give low values 0.979 | S. cerevisiae deletion strains, locus YKR091W, strain srl3, hits give low values 0.972 | S. cerevisiae deletion strains, locus YLL001W, strain dnm1, hits give low values 0.967 | S. cerevisiae deletion strains, locus YLL026W, hits give low values 0.98 | S. cerevisiae deletion strains, locus YLL041C, strain sdh2, hits give low values 0.995 | S. cerevisiae deletion strains, locus YLR027C, strain aat2, hits give low values 0.975 | S. cerevisiae deletion strains, locus YLR039C, strain RIC1, hits give low values 1.03 | S. cerevisiae deletion strains, locus YLR058C, strain SHM2, hits give low values 1.02 | S. cerevisiae deletion strains, locus YLR102C, strain apc9, hits give low values 1.01 | S. cerevisiae deletion strains, locus YLR113W, strain HOG1, hits give low values 0.966 | S. cerevisiae deletion strains, locus YLR221C, strain rsa3, hits give low values 0.987 | S. cerevisiae deletion strains, locus YLR258W, strain gsy2, hits give low values 0.968 | S. cerevisiae deletion strains, locus YLR262C, strain YPT6 (second series), hits give low values 0.977 | S. cerevisiae deletion strains, locus YLR262C, strain YPT6, hits give low values 1.04 | S. cerevisiae deletion strains, locus YLR268W, strain sec22, hits give low values 1.02 | S. cerevisiae deletion strains, locus YLR320W, strain mms22, hits give low values 0.978 | S. cerevisiae deletion strains, locus YLR330W, strain CHS5, hits give low values 1.01 | S. cerevisiae deletion strains, locus YLR342W, strain FKS1 (second series), hits give low values 1.02 | S. cerevisiae deletion strains, locus YLR342W, strain FKS1, hits give low values 0.988 | S. cerevisiae deletion strains, locus YLR357W, strain rsc2, hits give low values 0.965 | S. cerevisiae deletion strains, locus YLR370C, strain arc18, hits give low values 0.981 | S. cerevisiae deletion strains, locus YLR371W, strain rom2, hits give low values 1.02 | S. cerevisiae deletion strains, locus YLR384C, strain iki3, hits give low values 0.969 | S. cerevisiae deletion strains, locus YLR418C, strain cdc73, hits give low values 1.02 | S. cerevisiae deletion strains, locus YML016C, strain PPZ1, hits give low values 1.01 | S. cerevisiae deletion strains, locus YML032C, strain rad52, hits give low values 1.01 | S. cerevisiae deletion strains, locus YML120C, strain ndi1, hits give low values 0.977 | S. cerevisiae deletion strains, locus YML124C, strain tub3, hits give low values 1.02 | S. cerevisiae deletion strains, locus YMR058W, strain fet3, hits give low values 0.969 | S. cerevisiae deletion strains, locus YMR078C, strain ctf18, hits give low values 1.02 | S. cerevisiae deletion strains, locus YMR125W, strain sto1, hits give low values 0.97 | S. cerevisiae deletion strains, locus YMR129W, hits give low values 0.979 | S. cerevisiae deletion strains, locus YMR205C, strain PFK2, hits give low values 0.992 | S. cerevisiae deletion strains, locus YMR223W, strain ubp8, hits give low values 1.02 | S. cerevisiae deletion strains, locus YMR231W, strain pep5, hits give low values 0.983 | S. cerevisiae deletion strains, locus YMR263W, strain SAP30, hits give low values 1.01 | S. cerevisiae deletion strains, locus YMR307W, strain GAS1, hits give low values 1.04 | S. cerevisiae deletion strains, locus YNL067W, strain RPL9B, hits give low values 1.01 | S. cerevisiae deletion strains, locus YNL071W, strain lat1, hits give low values 0.96 | S. cerevisiae deletion strains, locus YNL128W, strain TEP1, hits give low values 1.04 | S. cerevisiae deletion strains, locus YNL153C, strain GIM3, hits give low values 1.01 | S. cerevisiae deletion strains, locus YNL175C, strain NOP13, hits give low values 0.993 | S. cerevisiae deletion strains, locus YNL183C, strain NPR1, hits give low values 0.906 | S. cerevisiae deletion strains, locus YNL197C, strain WHI3, hits give low values 0.999 | S. cerevisiae deletion strains, locus YNL209W, strain ssb2, hits give low values 0.969 | S. cerevisiae deletion strains, locus YNL224C, strain SQS1, hits give low values 0.975 | S. cerevisiae deletion strains, locus YNL233W, strain BNI4, hits give low values 1 | S. cerevisiae deletion strains, locus YNL248C, strain rpa49, hits give low values 0.993 | S. cerevisiae deletion strains, locus YNL250W, strain rad50, hits give low values 1.01 | S. cerevisiae deletion strains, locus YNL271C, strain bni1, hits give low values 1.03 | S. cerevisiae deletion strains, locus YNL298W, strain CLA4, hits give low values 1.02 | S. cerevisiae deletion strains, locus YNL307C, strain MCK1, hits give low values 1.02 | S. cerevisiae deletion strains, locus YNL322C, strain KRE1 (second series), hits give low values 0.982 | S. cerevisiae deletion strains, locus YNL322C, strain KRE1, hits give low values 1.01 and 1.02 | S. cerevisiae deletion strains, locus YNR049C, strain mso1, hits give low values 0.969 | S. cerevisiae deletion strains, locus YNR052C, strain pop2, hits give low values 1.02 | S. cerevisiae deletion strains, locus YOL006C, strain TOP1, hits give low values 0.992 | S. cerevisiae deletion strains, locus YOL012C, strain htz1 0.885 | S. cerevisiae deletion strains, locus YOL147C, strain pex11, hits give low values 1.01 | S. cerevisiae deletion strains, locus YOR001W, strain rrp6, hits give low values 0.98 | S. cerevisiae deletion strains, locus YOR061W, strain CKA2, hits give low values 1.01 | S. cerevisiae deletion strains, locus YOR069W, strain VPS5, hits give low values 1.01 | S. cerevisiae deletion strains, locus YOR070C, strain gyp1, hits give low values 1.01 | S. cerevisiae deletion strains, locus YOR080W, strain dia2, hits give low values 0.976 | S. cerevisiae deletion strains, locus YOR083W, strain WHI5 (second series), hits give low values 1 | S. cerevisiae deletion strains, locus YOR083W, strain WHI5, hits give low values 0.976 | S. cerevisiae deletion strains, locus YOR106W, strain vam3, hits give low values 0.959 | S. cerevisiae deletion strains, locus YOR136W, strain idh2, hits give low values 1.02 | S. cerevisiae deletion strains, locus YOR144C, strain elg1, hits give low values 1.01 | S. cerevisiae deletion strains, locus YOR184W, strain ser1, hits give low values 1.01 | S. cerevisiae deletion strains, locus YOR231W, strain MKK1, hits give low values 0.977 | S. cerevisiae deletion strains, locus YOR265W, strain rbl2, hits give low values 0.978 | S. cerevisiae deletion strains, locus YOR270C, strain vph1, hits give low values 0.984 | S. cerevisiae deletion strains, locus YOR290C, strain snf2, hits give low values 0.963 | S. cerevisiae deletion strains, locus YOR316C, strain cot1, hits give low values 1.02 | S. cerevisiae deletion strains, locus YPL051W, strain arl3, hits give low values 0.987 | S. cerevisiae deletion strains, locus YPL055C, strain LGE1, hits give low values 0.988 and 1.06 | S. cerevisiae deletion strains, locus YPL078C, strain atp4, hits give low values 0.97 | S. cerevisiae deletion strains, locus YPL106C, strain sse1, hits give low values 1.01 | S. cerevisiae deletion strains, locus YPL240C, strain hsp82, hits give low values 0.973 | S. cerevisiae deletion strains, locus YPL241C, strain CIN2, hits give low values 1.01 | S. cerevisiae deletion strains, locus YPL256C, strain CLN2, hits give low values 0.956 | S. cerevisiae deletion strains, locus YPR119W, strain clb2, hits give low values 1.01 | S. cerevisiae deletion strains, locus YPR141C, strain kar3, hits give low values 1.02 | S. cerevisiae deletion strains, locus YPR163C, strain tif3, hits give low values 1.02 | S. cerevisiae deletion strains, locus YPR167C, strain met16, hits give low values 1.02 | S. cerevisiae deletion strains, strain wtn01, hits give low values 1.02 | S. cerevisiae strains, strain wild type, hits give low values 1.01

— PubChem BioAssay AID1159580 (chemical genetic matrix, 2015)
